From PubChem BioAssay (Tox21)
Records with an inconclusive call do not appear. Calls of active or inactive are those of the source. Unless noted, calls come from the whole dose curve; as a rule, active = well fitted curve in the direction sought with a large enough effect in the repeat runs; inconclusive = weak or mixed curves; inactive = no such curve, though single readings can be large; an effect the other way counts as inactive or inconclusive.

Assays:
[1] = qHTS assay for small molecules that induce genotoxicity in human embryonic kidney cells expressing luciferase-tagged ATAD5 (AID 651632); note: nearly all actives have a fitted effect of over 15% in size
In short: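 ATAD5-luc HEK293T, 2,000 cells/well; cpd or DMSO pin-transferred; 16 hr, 37C/5% CO2; Amplite 30 min RT; luminescence.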

[2] = qHTS assay for small molecules that induce genotoxicity in human embryonic kidney cells expressing luciferase-tagged ATAD5 - cell viability (AID 651634; calls by dose curve; note: nearly all actives have a fitted effect of over 25% in size)
In short: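 Fluorescence from CellTiter-Fluor, reporting protease activity within live cells, served as the viability read-out. HEK293T cells carrying luciferase-tagged ATAD5 had been treated with compound for 15.5 hr at 37C.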

[3] = qHTS assay for small molecule disruptors of the mitochondrial membrane potential - cell viability (AID 720634; calls by dose curve;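 note: human HepG2 liver cancer cells; series mostly up to about 83 µM; nearly all actives have a fitted effect of over 20% in size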)
In short: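 Cells: HepG2, 2,000/well, attached overnight. Compound 1 hr, 37 C/5% CO2. +m-MPI dye, +CellTiter-Glo 30 min RT. Readout: luminescence (ATP).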

[4] = qHTS assay to test for compound auto fluorescence at 590 nm (red) in HepG2 cells (AID 720674)
In short: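 Compound auto-fluorescence is scored relative to Rose Bengal sodium, measured at 540/590 nm in live HepG2 cultures after 1 hr compound contact (37 C, 5% CO2).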

[5] = qHTS assay to test for compound auto fluorescence at 535 nm (green) in HepG2 cells (AID 720675)
[6] = qHTS assay to test for compound auto fluorescence at 460 nm (blue) in HEK293 cells (AID 720678)
In short: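 Triamterene serves as the blue fluorophore standard. Compound signal at 405/460 nm is read in HEK293 wells (2,000 cells, 10% dialyzed FBS) after overnight treatment at 37C.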

[7] = qHTS assay to test for compound auto fluorescence at 590 nm (red) in HEK293 cells (AID 720679)
In short: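 We plated HEK293 cells in 10% dialyzed FBS medium, let them adhere for 4-5 hr, then added 23 nL compound. Overnight at 37C and 5% CO2 preceded fluorescence measurement at 540/590nm.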

[8] = qHTS assay to test for compound auto fluorescence at 535 nm (green) in HEK293 cells (AID 720680)
[9] = qHTS assay to test for compound auto fluorescence at 535 nm (green) in HEK293 cell free culture (AID 720682)
In short: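 Intrinsic compound fluorescence is measured in culture medium containing 10% FBS, with excitation at 485 nm and detection at 535 nm, referenced to fluorescein.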

[10] = qHTS assay to test for compound auto fluorescence at 590 nm (red) in HEK293 cell free culture (AID 720683)
In short: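 Tox21 10K library compounds were pinned into cell-free DMEM with 10% FBS and fluorescence was read at excitation 540 nm. Activity is expressed as Rose Bengal sodium equivalency.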

[11] = qHTS assay to test for compound auto fluorescence at 590 nm (red) in HepG2 cell free culture (AID 720684)
In short: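 Red fluorescence (540 nm excitation, 590 nm emission) was measured after compound transfer into cell-free MEM supplemented with 10% FBS. Values are equivalencies against Rose Bengal sodium.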

[12] = qHTS assay to test for compound auto fluorescence at 460 nm (blue) in HepG2 cell free culture (AID 720685)
In short: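 Compound (23 nL) or DMSO pinned into cell-free MEM with 10% FBS; blue fluorescence read at 405/460 nm excitation/emission, expressed as auto-fluorescence equivalency to triamterene.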

[13] = qHTS assay to test for compound auto fluorescence at 535 nm (green) in HepG2 cell free culture (AID 720686)
[14] = qHTS assay to test for compound auto fluorescence at 460 nm (blue) in HepG2 cells (AID 720687)
In short: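 Cells (2,000/well in MEM with 10% FBS) attached overnight at 37 C, then were exposed to compound or DMSO for 1 hr at 37 C, 5% CO2. Fluorescence read at Ex/Em 405/460 nm, expressed as triamterene-equivalent signal.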

[15] = molecular target: Glucocorticoid receptor (Homo sapiens) (UniProt P04150); assay: qHTS assay to identify small molecule agonists of the glucocorticoid receptor (GR) signaling pathway (AID 720691; active = well fitted activation curve with a large enough effect in the signal ratio in the repeat runs, not every such curve was filed as active; the % refers to the signal ratio)
Glucocorticoid receptor (Homo sapiens), sequence (P04150 whole entry, looked up): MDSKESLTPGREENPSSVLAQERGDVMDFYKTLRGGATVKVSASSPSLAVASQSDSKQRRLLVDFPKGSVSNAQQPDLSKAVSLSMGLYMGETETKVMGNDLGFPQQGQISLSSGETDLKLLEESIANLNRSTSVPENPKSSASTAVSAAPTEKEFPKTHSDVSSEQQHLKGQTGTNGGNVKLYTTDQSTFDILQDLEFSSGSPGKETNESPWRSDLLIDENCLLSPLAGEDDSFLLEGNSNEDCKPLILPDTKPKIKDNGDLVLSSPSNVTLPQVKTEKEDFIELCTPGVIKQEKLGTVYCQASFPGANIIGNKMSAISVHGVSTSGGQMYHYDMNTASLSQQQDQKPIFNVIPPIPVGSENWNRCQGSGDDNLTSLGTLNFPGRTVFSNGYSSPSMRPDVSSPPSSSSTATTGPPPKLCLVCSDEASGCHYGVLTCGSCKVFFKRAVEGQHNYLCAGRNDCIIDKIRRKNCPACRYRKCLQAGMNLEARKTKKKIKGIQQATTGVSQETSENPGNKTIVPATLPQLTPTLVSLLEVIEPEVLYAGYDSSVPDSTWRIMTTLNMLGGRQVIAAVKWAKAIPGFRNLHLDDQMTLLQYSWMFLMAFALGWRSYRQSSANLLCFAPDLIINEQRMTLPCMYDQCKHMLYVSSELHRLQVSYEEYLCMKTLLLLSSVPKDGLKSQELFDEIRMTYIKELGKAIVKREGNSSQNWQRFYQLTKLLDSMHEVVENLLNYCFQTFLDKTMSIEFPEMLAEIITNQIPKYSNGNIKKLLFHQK
In short: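 Fluorescence intensity from LiveBLAzer B/G FRET substrate (2 h, room temperature) reports beta-lactamase expression driven by the glucocorticoid response element in GR-bla HeLa cells after 18 h compound exposure at 37 C.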

[16] = qHTS assay to test for compound auto fluorescence at 460 nm (blue) in HEK293 cell free culture (AID 720681)
In short: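 Test compounds were pinned into cell-free culture medium (DMEM with 10% FBS) and fluorescence was read directly at Ex/Em 405/460 nm. Signals were expressed as fluorescence equivalents of triamterene, with DMSO vehicle as control.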

[17] = molecular target: Glucocorticoid receptor (Homo sapiens) (UniProt P04150); assay: qHTS assay to identify small molecule antagonists of the glucocorticoid receptor (GR) signaling pathway (AID 720692; active = well fitted inhibition curve with a large enough effect in the signal ratio in the repeat runs, not every such curve was filed as active; the % refers to the signal ratio)
In short: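 HeLa GR-bla cells; cmpd + dex 5 nM final, 18 h 37 C; LiveBLAzer B/G FRET substrate 2 h RT; fluorescence intensity read. Antagonist mode, qHTS.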

[18] = qHTS assay for small molecule agonists of the p53 signaling pathway - cell viability (AID 651633; calls by dose curve;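 note: p53RE-bla HCT reporter cells with a stable beta-lactamase p53 reporter; series mostly up to about 83 µM; nearly all actives have a fitted effect of over 30% in size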)
In short: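 p53RE-bla cells, seeded at 4,000 per well and rested 5 h at 37 C/5% CO2, received compounds in DMSO for 16 h at 37 C. CellTiter-Glo was then added, and luminescence was read after 30 min at room temperature to gauge cytotoxicity.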

[19] = qHTS assay for small molecule disruptors of the mitochondrial membrane potential (AID 720635)
In short: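 HepG2 cells (2,000/well) attached overnight at 37C, then took compound for 1 hr at 37C, 5% CO2. Mito-MPS dye was added for 30 min; fluorescence was read at 490/535 nm (monomers) and 540/590 nm (aggregates).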

Measured: Potency

CC1CC(=O)CC(C)(C)C1 (stereo not drawn)
inactive: [1] | [2] | [3] | [4] | [5] | [6] | [7] | [8] | [9] | [10] | [11] | [12] | [13] | [14] | [15]

CC(C)C1OCCN1CCOC(=O)NCCCCCCNC(=O)OCCN1CCOC1C(C)C (stereo not drawn)
inactive: [1] | [2] | [3] | [5] | [6] | [7] | [8] | [16] | [9] | [10] | [11] | [12] | [13] | [14] | [15] | [17]

CC(C)NCC(O)c1ccc2ccccc2c1 (stereo not drawn)
inactive: [18] | [3] | [19] | [4] | [5] | [6] | [7] | [8] | [16] | [9] | [10] | [11] | [12] | [13] | [14] | [15]

CN1C[C@@H]2C[C@H]1CN2c1cc2c(cc1F)c(=O)c(C(=O)O)cn2C1CC1
inactive: [1] | [18] | [2] | [3] | [5] | [6] | [7] | [8] | [16] | [9] | [10] | [11] | [12] | [13] | [14] | [15] | [17]

Cc1c(C(=O)c2c[nH]n(C)c2=O)ccc(S(C)(=O)=O)c1C1=NOCC1
inactive: [1] | [18] | [2] | [3] | [5] | [6] | [8] | [16] | [9] | [10] | [11] | [12] | [13] | [14] | [15]

CC(C)(CO)C(O)C(=O)NCCCO (stereo not drawn)
inactive: [1] | [2] | [3] | [19] | [5] | [6] | [7] | [8] | [16] | [9] | [10] | [11] | [12] | [13] | [14]

Cc1ccc(C)c([N+](=O)[O-])c1
inactive: [2] | [3] | [19] | [4] | [5] | [6] | [7] | [8] | [16] | [9] | [10] | [11] | [12] | [13] | [14] | [15]

CCC(C)C(C)=O (stereo not drawn)
inactive: [1] | [18] | [2] | [5] | [6] | [7] | [8] | [16] | [9] | [10] | [11] | [12] | [13] | [14] | [15] | [17]

O/N=C/C=N/O
inactive: [2] | [3] | [19] | [4] | [5] | [6] | [8] | [9] | [10] | [11] | [12] | [13] | [14] | [15] | [17]

COC(=O)c1ccccc1C(=O)O
inactive: [1] | [18] | [3] | [19] | [5] | [6] | [7] | [8] | [16] | [9] | [10] | [11] | [12] | [13] | [14] | [15] | [17]

C[C@H]1[C@@H](c2ccccc2)NC(=O)N1C
inactive: [1] | [18] | [3] | [4] | [5] | [6] | [7] | [8] | [16] | [9] | [10] | [11] | [12] | [13] | [14]
